Assay results: PubChem BioAssay (EPA / NIEHS)
Active and inactive are the calls of the source. The calls were made as follows: active = hit-call score of the fitted dose curve at least 0.9, where 1 is the maximum; inactive = score below 0.9.

Experiments:
Conditions in all cases: mRNA level, 48 h; actives raise or lower the signal
[1] = read-out: Peroxisomal acyl-coenzyme A oxidase 1 (ACOX1) gene, ACOX1 (gene 51); experiment: LTEA_HepaRG_ACOX1: Life Technologies and Expression Analysis (LTEA) Assay for Peroxisomal acyl-coenzyme A oxidase 1 (ACOX1) gene using HepaRG (AID 2283467)
In short: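 Differentiated human HepaRG cells were exposed in duplicate for 48 h in serum-free induction medium to eight half-log concentrations up to 100 uM in 0.5% DMSO. ACOX1 mRNA was then quantified by TaqMan qRT-PCR, normalized to ACTB, GAPDH and POLR2A.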

[2] = read-out: Alkaline Phosphatase, Placental (ALPP) gene, ALPP (gene 250); experiment: LTEA_HepaRG_ALPP: Life Technologies and Expression Analysis (LTEA) Assay for Alkaline Phosphatase, Placental (ALPP) gene using HepaRG (AID 2283468)
In short: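 Using human liver HepaRG cells, chemicals are tested in duplicate over 48 h at half-log concentrations topping at 100 uM; phenobarbital 1 mM serves as induction control. ALPP mRNA change by qRT-PCR, bidirectional fit against vehicle.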

[3] = read-out: Bcl-2 (BAD) gene, BAD (gene 572); experiment: LTEA_HepaRG_BAD: Life Technologies and Expression Analysis (LTEA) Assay for Bcl-2 (BAD) gene using HepaRG (AID 2283469)
In short: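 Differentiated human HepaRG cells in serum-free induction medium were exposed in duplicate for 48 h to eight concentrations (top 100 uM, half-log steps, 0.5% DMSO). BAD mRNA was quantified by qRT-PCR normalised to ACTB, GAPDH and POLR2A, with bidirectional fitting versus DMSO.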

[4] = read-out: Bcl-2 (BAX) gene, BAX (gene 581); experiment: LTEA_HepaRG_BAX: Life Technologies and Expression Analysis (LTEA) Assay for Bcl-2 (BAX) gene using HepaRG (AID 2283470)
In short: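 HepaRG (human liver), 48 h exposure, duplicate wells. 8-pt curve, half-log from 100 uM, 0.5% DMSO. BAX transcript by TaqMan qRT-PCR; ACTB/GAPDH/POLR2A normalization; gain or loss vs DMSO baseline.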

[5] = read-out: adenosine kinase (ADK) gene, ADK (gene 132); experiment: LTEA_HepaRG_ADK: Life Technologies and Expression Analysis (LTEA) Assay for adenosine kinase (ADK) gene using HepaRG (AID 2283471)
In short: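 HepaRG (human liver), 48 h chemical exposure, 8-pt half-log series, top 100 uM, 0.5% DMSO vehicle. Readout: ADK mRNA by qRT-PCR vs housekeeping genes; bidirectional curve fit relative to DMSO baseline.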

[6] = read-out: Alpha-fetoprotein (AFP) gene, AFP (gene 174); experiment: LTEA_HepaRG_AFP: Life Technologies and Expression Analysis (LTEA) Assay for Alpha-fetoprotein (AFP) gene using HepaRG (AID 2283472)
In short: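 HepaRG, single lot; 48 h post-plating -> serum-free induction medium; cpd 8-pt, 100 uM top, half-log, 0.5% DMSO, duplicate, 48 h. RNA -> qRT-PCR AFP, norm ACTB/GAPDH/POLR2A. Bidirectional fit vs DMSO.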

[7] = read-out: BCL2L11 (gene 10018); experiment: LTEA_HepaRG_BCL2L11: Life Technologies and Expression Analysis (LTEA) Assay for Bcl-2 (BCL2L11) gene using HepaRG (AID 2283473)
In short: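 Human hepatic HepaRG cultures are treated 48 h with test chemicals (maximum 100 uM, 0.5% DMSO vehicle). Expression of BCL2L11 is measured by qRT-PCR against ACTB, GAPDH and POLR2A, with activity in either direction scored relative to vehicle.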

[8] = read-out: Apolipoprotein A-V (APOA5) gene, APOA5 (gene 116519); experiment: LTEA_HepaRG_APOA5: Life Technologies and Expression Analysis (LTEA) Assay for Apolipoprotein A-V (APOA5) gene using HepaRG (AID 2283474)
In short: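 Concentration-response of APOA5 expression in HepaRG: eight half-log doses to 100 uM, 48 h, qRT-PCR normalized to ACTB/GAPDH/POLR2A, bidirectional fitting with 0.5% DMSO as baseline.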

[9] = read-out: Bcl-2 (BID) gene, BID (gene 637); experiment: LTEA_HepaRG_BID: Life Technologies and Expression Analysis (LTEA) Assay for Bcl-2 (BID) gene using HepaRG (AID 2283476)
In short: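 Transcript levels of BID, measured by qRT-PCR and normalized to three housekeeping genes, were fitted bidirectionally against DMSO controls. Cells were HepaRG, dosed 48 h at up to 100 uM.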

[10] = read-out: Cytochrome P450 (CYP24A1), CYP24A1 (gene 1591); experiment: LTEA_HepaRG_CYP24A1: Life Technologies and Expression Analysis (LTEA) Assay for Cytochrome P450 (CYP24A1) using HepaRG (AID 2283478)
In short: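 Gene expression of CYP24A1 by TaqMan qRT-PCR in HepaRG after 48 h treatment, highest concentration 100 uM; activity fitted in both directions relative to DMSO vehicle.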

[11] = read-out: Cytochrome P450 (CYP1A2), CYP1A2 (gene 1544); experiment: LTEA_HepaRG_CYP1A2: Life Technologies and Expression Analysis (LTEA) Assay for Cytochrome P450 (CYP1A2) using HepaRG (AID 2283479)
In short: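 In duplicate wells, HepaRG cultures maintained in 0.5% DMSO were treated 48 h across an 8-point, half-log series topping at 100 uM; phenobarbital (1 mM) served as induction control. Expression was read by qRT-PCR.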

[12] = read-out: cysteine-aspartic acid protease (CASP8), CASP8 (gene 841); experiment: LTEA_HepaRG_CASP8: Life Technologies and Expression Analysis (LTEA) Assay for cysteine-aspartic acid protease (CASP8) using HepaRG (AID 2283480)
In short: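 Differentiated human HepaRG cells, plated 48 h then switched to serum-free induction medium, were exposed in duplicate for 48 h to 8 half-log concentrations up to 100 uM in 0.5% DMSO. CASP8 mRNA was quantified by qRT-PCR, normalized to ACTB/GAPDH/POLR2A.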

[13] = read-out: Cytochrome P450 (CYP2B6), CYP2B6 (gene 1555); experiment: LTEA_HepaRG_CYP2B6: Life Technologies and Expression Analysis (LTEA) Assay for Cytochrome P450 (CYP2B6) using HepaRG (AID 2283481)
In short: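 Human HepaRG, 48 h dosing, 0.5% DMSO vehicle, top dose 100 uM. CYP2B6 transcript by qRT-PCR, housekeeping-normalized, bidirectional curve fit.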

[14] = read-out: Cytochrome P450 2C19 (Homo sapiens) (UniProt P33261); experiment: LTEA_HepaRG_CYP2C19: Life Technologies and Expression Analysis (LTEA) Assay for CYP2C19 using HepaRG (AID 2283482)
In short: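 Endpoint: CYP2C19 mRNA change, bidirectional fit vs 0.5% DMSO. Cells: HepaRG, 48 h exposure, eight-point series topping at 100 uM. Quantitation: qRT-PCR normalized to ACTB, GAPDH, POLR2A.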

[15] = read-out: CYP2C8 (gene 1558); experiment: LTEA_HepaRG_CYP2C8: Life Technologies and Expression Analysis (LTEA) Assay for CYP2C8 using HepaRG (AID 2283483)
In short: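 Differentiated human HepaRG cells were exposed for 48 h in serum-free induction medium to eight half-log concentrations up to 100 uM in 0.5% DMSO, in duplicate. CYP2C8 mRNA was measured by TaqMan qRT-PCR, normalized to ACTB, GAPDH and POLR2A, and fitted bidirectionally against DMSO.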

[16] = read-out: CYP2C9 (gene 1559); experiment: LTEA_HepaRG_CYP2C9: Life Technologies and Expression Analysis (LTEA) Assay for CYP2C9 using HepaRG (AID 2283484)
In short: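 Differentiated human HepaRG cells were exposed 48 h in serum-free induction medium to eight half-log concentrations up to 100 uM in 0.5% DMSO. CYP2C9 mRNA was measured by qRT-PCR, normalized to ACTB, GAPDH and POLR2A, and fitted bidirectionally against DMSO.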

[17] = read-out: CYP2E1 (gene 1571); experiment: LTEA_HepaRG_CYP2E1: Life Technologies and Expression Analysis (LTEA) Assay for CYP2E1 using HepaRG (AID 2283485)
In short: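 Human liver line HepaRG, plated 48 h, then serum-free induction medium + chemical x 48 h; 8-pt CRC from 100 uM, half-log, 0.5% DMSO, n=2. Readout: CYP2E1 mRNA qRT-PCR vs ACTB/GAPDH/POLR2A; bidirectional fit vs DMSO.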

[18] = read-out: CYP4A11 (gene 1579); experiment: LTEA_HepaRG_CYP4A11: Life Technologies and Expression Analysis (LTEA) Assay for CYP4A11 using HepaRG (AID 2283486)
In short: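 Human hepatic HepaRG cultures receive duplicate 48 h exposures across a concentration-response series topping at 100 uM. Expression changes in CYP4A11 are measured by qRT-PCR relative to DMSO controls.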

[19] = read-out: Cytochrome P450 3A4 (Homo sapiens) (UniProt P08684); experiment: LTEA_HepaRG_CYP3A4: Life Technologies and Expression Analysis (LTEA) Assay for CYP3A4 using HepaRG (AID 2283487)
In short: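 CYP3A4 transcript measured by TaqMan qRT-PCR and normalized to three housekeeping genes after 48 h chemical exposure of human HepaRG cells. Top concentration 100 uM, half-log steps, 0.5% DMSO vehicle; gain or loss fitted against DMSO baseline.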

[20] = read-out: DNA damage-inducible transcript 3 (DDIT3), DDIT3 (gene 1649); experiment: LTEA_HepaRG_DDIT3: Life Technologies and Expression Analysis (LTEA) Assay for DNA damage-inducible transcript 3 (DDIT3) using HepaRG (AID 2283488)
In short: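 HepaRG plated 48 h, switched to serum-free induction medium, dosed 48 h (100 uM top, half-log, 8 pts, 0.5% DMSO, n=2); RNA isolated; DDIT3 by qRT-PCR; bidirectional curve fit vs DMSO.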

Measured: AC50

Chain of Cytochrome P450 2C19 (Homo sapiens) (P33261 whole entry, looked up): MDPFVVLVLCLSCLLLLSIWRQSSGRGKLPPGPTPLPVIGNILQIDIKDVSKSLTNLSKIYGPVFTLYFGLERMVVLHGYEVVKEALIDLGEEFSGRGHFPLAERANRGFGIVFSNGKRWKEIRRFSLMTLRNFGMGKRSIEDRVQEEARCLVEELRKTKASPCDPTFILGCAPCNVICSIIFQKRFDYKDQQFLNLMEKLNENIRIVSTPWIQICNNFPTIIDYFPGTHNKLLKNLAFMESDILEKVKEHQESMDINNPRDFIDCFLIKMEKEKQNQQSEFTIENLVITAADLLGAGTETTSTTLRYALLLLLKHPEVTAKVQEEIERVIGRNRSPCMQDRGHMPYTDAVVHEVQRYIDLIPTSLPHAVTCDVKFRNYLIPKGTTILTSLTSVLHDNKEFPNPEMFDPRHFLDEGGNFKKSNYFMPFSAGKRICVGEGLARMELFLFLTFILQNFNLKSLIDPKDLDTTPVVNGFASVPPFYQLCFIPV
Chain of Cytochrome P450 3A4 (Homo sapiens) (P08684 whole entry, looked up): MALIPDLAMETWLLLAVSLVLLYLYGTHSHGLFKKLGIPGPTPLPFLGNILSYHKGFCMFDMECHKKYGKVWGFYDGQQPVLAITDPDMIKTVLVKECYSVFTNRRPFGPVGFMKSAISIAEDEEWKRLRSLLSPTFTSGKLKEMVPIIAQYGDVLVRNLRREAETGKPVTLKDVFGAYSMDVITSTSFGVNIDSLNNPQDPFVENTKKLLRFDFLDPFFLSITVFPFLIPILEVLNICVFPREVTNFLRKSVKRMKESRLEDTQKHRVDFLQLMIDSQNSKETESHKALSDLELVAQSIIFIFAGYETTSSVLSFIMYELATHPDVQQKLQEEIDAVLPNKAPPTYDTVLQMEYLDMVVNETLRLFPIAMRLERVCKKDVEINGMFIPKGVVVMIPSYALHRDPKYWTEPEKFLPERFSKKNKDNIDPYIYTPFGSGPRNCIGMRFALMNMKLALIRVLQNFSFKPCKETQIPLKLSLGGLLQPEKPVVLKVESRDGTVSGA

OCCN(CCO)CCO
active: [13] 21.1 µM
inactive: all other assays above

Clc1cccc(Cl)c1Cl
inactive: all assays above

Cc1cc(C)cc(C)c1
inactive: all assays above

CN(C)C(=S)S
active: [11] 72.3 µM | [13] 29.7 µM
inactive: all other assays above

Oc1cc(Cl)c(Cl)cc1Cl
inactive: all assays above

N#Cc1cccnc1
inactive: all assays above

CC(C)O.CC(C)O.OCCN(CCO)CCO.OCCN(CCO)CCO.[Ti]
active: [17] 50 µM
not listed: [13]
inactive: all other assays above
